Data on one sequence can be found in article PMC7862700, “An all-to-all approach to the identification of sequence-specific readers for epigenetic DNA modifications on cytosine”.

What all share (experiment): DAPPL (digital affinity profiling via proximity ligation, sequencing); 10 mM Tris-HCl pH 7.5, 50 mM NaCl, 1 mM DTT, 4% glycerol, room temperature, 30 min; GST-TFs on glutathione beads, 16-mer random dsDNA library, 0.1% formaldehyde crosslink after washing; high values mean tight binding
What all share (details): protein: recombinant; tags: N-terminal GST; dsDNA, one strand shown

The target in assay [1] is T1, GABPA (Homo sapiens, UniProt Q06546 1-454).
T1 sequence: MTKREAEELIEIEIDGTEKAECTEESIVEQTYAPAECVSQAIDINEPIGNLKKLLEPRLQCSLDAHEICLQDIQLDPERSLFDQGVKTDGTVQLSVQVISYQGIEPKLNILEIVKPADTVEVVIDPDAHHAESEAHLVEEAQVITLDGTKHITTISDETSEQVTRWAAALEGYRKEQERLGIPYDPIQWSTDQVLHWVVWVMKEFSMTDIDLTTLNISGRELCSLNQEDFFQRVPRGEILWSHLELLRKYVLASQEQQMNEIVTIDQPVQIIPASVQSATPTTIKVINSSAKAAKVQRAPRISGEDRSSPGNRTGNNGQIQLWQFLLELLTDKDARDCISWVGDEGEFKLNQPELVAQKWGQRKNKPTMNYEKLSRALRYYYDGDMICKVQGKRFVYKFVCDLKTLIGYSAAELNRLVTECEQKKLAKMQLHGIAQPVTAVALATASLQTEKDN
The procedure, abridged: (§1)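 Beads coated with glutathione captured GST-fused human transcription factors that had been expressed in yeast, and the factors were then given DNA barcodes and pooled with a tag-only sample. The pools were incubated with 200 nmole of a random double-stranded 16-mer DNA library in Tris/NaCl/DTT/glycerol buffer for 30 min at room temperature, washed, crosslinked with 0.1% formaldehyde and proximity-ligated with BsaI/T4 ligase at 37 °C for 1 h. PCR amplification and Illumina NextSeq500 sequencing came last. Binding signal is each hexamer's read frequency for a factor divided by its frequency for the tag-only sample.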

The target in assay [2] is ELF1 (Homo sapiens, UniProt P32519 1-619). The procedure, abridged: as §1
The target in assay [3] is T2, EHF (Homo sapiens, UniProt Q9NZC4 1-300).
T2 sequence: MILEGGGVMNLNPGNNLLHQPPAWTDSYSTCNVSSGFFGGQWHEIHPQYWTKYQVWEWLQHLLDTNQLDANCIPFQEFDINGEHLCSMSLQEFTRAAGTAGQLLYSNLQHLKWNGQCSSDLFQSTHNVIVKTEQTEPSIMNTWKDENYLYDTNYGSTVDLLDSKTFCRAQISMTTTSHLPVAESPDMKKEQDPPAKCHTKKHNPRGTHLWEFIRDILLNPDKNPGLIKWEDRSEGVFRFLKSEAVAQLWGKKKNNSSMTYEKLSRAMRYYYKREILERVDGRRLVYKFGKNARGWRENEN
The procedure, abridged: as §1

The target of assay [4] is SPI1 (Homo sapiens, UniProt P17947 1-270). The method in brief: as §1
Assay [5] concerns the target SPIB (Homo sapiens, UniProt Q01892 1-262). The procedure, abridged:
as §1

The target of assay [6] is T3, FEV (Homo sapiens, UniProt Q99581 1-238).
T3 sequence: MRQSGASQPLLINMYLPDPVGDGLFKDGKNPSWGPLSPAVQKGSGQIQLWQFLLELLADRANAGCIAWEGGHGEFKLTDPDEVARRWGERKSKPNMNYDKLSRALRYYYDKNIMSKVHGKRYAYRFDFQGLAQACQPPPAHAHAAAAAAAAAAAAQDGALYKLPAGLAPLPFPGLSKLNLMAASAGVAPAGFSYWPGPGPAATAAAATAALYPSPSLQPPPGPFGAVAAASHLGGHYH
The procedure, abridged: as §1

For assay [7], the target named is ETV5 (Homo sapiens, UniProt P41161 1-510). The procedure, abridged: as §1
The target in assay [8] is ELF4 (Homo sapiens, UniProt Q99607 1-663). The method in brief: as §1
Assay [9] deals with T4, ELK4 (Homo sapiens, UniProt P28324-2 1-405).
T4 sequence: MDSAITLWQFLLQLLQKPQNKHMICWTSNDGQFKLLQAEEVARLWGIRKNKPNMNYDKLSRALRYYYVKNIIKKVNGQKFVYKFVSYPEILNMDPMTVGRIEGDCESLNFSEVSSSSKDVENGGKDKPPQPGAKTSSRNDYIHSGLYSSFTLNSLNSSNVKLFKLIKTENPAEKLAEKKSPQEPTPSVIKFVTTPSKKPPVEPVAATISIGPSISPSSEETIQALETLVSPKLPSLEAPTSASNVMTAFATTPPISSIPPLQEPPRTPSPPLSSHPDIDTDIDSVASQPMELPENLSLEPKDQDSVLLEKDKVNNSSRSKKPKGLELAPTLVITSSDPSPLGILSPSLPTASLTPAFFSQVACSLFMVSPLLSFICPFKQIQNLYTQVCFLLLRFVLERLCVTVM
The procedure, abridged: as §1

For assay [10], the target named is T5, ETV2 (Homo sapiens, UniProt O00321 1-342).
T5 sequence: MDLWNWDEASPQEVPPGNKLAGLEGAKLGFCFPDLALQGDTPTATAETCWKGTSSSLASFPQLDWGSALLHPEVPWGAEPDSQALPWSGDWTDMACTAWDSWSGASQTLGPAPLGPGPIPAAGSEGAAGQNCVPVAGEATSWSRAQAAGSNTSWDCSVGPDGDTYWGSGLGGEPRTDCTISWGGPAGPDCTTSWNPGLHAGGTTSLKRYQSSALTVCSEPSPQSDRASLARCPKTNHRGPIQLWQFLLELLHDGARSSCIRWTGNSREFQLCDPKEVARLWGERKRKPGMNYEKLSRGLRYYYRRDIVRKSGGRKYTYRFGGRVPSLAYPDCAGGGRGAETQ
The procedure, abridged:
as §1

In assay [11] the target is ETV1 (Homo sapiens, UniProt P50549 1-477). The method in brief: as §1
The target in assay [12] is T6, ERF (Homo sapiens, UniProt P50548 1-548).
T6 sequence: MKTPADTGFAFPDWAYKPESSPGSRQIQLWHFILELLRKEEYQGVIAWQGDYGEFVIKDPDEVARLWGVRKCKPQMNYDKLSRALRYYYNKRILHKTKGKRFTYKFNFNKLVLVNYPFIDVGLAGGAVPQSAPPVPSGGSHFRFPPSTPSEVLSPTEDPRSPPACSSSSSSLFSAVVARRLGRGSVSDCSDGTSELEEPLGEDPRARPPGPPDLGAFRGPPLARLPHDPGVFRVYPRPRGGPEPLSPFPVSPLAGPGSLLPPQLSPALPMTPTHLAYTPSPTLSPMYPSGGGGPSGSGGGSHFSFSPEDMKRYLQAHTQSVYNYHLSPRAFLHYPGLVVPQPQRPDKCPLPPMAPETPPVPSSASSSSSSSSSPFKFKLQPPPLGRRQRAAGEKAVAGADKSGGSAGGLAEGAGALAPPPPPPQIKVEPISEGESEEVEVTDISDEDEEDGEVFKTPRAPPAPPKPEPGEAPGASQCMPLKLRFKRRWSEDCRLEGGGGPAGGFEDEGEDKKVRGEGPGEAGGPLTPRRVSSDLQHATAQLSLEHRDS
The method in brief:
as §1

In assay [13] the target is T7, ETS2 (Homo sapiens, UniProt P15036 1-469).
T7 sequence: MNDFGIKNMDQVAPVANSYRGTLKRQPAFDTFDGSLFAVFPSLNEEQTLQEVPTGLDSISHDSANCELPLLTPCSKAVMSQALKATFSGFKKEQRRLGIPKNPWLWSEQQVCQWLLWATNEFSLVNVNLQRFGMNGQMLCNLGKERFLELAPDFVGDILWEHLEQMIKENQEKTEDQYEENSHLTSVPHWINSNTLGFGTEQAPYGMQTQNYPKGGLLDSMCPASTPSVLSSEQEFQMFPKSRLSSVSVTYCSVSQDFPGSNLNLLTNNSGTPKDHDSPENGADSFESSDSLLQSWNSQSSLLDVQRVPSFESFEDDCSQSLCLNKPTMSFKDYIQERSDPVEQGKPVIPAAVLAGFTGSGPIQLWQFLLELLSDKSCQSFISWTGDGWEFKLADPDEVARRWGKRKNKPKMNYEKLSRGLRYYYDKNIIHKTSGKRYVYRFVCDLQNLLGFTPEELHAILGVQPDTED
The procedure, abridged: as §1

The target in assay [14] is T8, SPDEF (Homo sapiens, UniProt O95238 1-335).
T8 sequence: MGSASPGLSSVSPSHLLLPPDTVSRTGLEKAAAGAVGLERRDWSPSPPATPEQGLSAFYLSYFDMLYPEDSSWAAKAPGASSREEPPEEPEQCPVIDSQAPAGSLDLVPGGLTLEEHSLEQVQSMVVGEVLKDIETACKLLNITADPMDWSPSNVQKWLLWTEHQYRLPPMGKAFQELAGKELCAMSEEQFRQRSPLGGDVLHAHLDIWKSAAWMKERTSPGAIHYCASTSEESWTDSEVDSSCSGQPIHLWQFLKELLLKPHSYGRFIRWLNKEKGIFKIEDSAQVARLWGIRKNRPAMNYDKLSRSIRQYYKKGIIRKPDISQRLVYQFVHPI
The method in brief: as §1

Assay [15] deals with T9, ETV7 (Homo sapiens, UniProt Q9Y603 1-341).
T9 sequence: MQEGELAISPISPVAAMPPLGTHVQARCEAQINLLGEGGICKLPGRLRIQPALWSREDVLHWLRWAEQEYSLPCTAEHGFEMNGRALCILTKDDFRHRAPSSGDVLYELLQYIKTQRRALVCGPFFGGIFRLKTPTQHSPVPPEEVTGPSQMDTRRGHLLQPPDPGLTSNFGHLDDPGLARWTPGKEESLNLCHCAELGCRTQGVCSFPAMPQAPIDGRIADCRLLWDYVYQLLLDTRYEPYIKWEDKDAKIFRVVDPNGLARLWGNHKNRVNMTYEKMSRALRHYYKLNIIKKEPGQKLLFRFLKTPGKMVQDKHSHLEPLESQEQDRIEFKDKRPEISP
The method in brief:
as §1

In assay [16] the target is T10, ETV3 (Homo sapiens, UniProt P41162-2 1-143).
T10 sequence: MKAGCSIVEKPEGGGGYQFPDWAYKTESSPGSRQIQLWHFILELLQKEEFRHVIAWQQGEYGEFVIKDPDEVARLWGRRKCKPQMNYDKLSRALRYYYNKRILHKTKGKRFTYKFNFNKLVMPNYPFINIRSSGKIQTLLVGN
The method in brief: as §1

The target of assay [17] is ETV6 (Homo sapiens, UniProt P41212 1-452). The procedure, abridged: as §1
ETV6, sequence (P41212 whole entry): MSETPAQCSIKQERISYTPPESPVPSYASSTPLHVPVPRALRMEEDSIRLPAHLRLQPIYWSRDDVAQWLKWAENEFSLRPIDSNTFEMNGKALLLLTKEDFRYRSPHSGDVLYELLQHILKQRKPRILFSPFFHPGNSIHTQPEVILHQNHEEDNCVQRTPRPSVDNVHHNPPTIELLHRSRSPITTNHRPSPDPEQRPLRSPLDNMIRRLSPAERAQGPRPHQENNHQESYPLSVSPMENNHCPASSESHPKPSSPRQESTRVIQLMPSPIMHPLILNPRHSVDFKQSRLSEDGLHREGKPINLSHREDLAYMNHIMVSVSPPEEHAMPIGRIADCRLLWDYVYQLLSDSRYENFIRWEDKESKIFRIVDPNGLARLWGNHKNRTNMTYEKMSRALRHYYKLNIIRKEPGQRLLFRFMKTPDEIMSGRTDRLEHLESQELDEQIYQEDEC

ELF1, sequence (P32519 whole entry): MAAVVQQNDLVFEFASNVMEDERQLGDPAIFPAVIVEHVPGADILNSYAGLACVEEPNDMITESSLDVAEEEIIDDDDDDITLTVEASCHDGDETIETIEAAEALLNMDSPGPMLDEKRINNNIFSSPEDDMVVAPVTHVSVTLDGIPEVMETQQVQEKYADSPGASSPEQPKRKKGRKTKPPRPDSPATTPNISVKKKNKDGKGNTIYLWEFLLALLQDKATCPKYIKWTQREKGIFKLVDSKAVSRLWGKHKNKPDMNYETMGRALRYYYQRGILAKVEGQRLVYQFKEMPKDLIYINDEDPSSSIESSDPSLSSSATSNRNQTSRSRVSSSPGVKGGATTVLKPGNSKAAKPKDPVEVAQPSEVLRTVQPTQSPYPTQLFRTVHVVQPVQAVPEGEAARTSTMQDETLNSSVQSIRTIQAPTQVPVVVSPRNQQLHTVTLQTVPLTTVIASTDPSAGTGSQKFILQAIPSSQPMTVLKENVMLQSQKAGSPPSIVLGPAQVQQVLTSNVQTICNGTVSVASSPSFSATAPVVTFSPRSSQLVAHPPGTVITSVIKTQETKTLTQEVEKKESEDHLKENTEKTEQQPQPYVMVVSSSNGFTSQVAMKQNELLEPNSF
ELF4, sequence (Q99607 whole entry): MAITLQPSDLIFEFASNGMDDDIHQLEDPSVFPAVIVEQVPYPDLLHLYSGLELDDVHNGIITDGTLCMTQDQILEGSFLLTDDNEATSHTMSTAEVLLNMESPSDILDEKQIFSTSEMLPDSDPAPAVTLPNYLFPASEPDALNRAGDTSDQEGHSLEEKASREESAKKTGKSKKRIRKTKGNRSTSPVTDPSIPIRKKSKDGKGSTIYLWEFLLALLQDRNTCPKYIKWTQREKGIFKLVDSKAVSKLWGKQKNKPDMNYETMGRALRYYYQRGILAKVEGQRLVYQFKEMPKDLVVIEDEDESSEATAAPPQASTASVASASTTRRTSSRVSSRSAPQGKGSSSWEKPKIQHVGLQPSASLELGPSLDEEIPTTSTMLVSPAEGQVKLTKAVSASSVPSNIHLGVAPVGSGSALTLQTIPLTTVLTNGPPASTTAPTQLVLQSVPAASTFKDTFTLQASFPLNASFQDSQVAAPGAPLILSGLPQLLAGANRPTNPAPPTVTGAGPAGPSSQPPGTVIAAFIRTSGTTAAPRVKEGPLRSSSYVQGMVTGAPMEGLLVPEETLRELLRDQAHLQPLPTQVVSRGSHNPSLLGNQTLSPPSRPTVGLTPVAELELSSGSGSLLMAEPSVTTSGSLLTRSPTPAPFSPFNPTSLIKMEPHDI
ETV5, sequence (P41161 whole entry): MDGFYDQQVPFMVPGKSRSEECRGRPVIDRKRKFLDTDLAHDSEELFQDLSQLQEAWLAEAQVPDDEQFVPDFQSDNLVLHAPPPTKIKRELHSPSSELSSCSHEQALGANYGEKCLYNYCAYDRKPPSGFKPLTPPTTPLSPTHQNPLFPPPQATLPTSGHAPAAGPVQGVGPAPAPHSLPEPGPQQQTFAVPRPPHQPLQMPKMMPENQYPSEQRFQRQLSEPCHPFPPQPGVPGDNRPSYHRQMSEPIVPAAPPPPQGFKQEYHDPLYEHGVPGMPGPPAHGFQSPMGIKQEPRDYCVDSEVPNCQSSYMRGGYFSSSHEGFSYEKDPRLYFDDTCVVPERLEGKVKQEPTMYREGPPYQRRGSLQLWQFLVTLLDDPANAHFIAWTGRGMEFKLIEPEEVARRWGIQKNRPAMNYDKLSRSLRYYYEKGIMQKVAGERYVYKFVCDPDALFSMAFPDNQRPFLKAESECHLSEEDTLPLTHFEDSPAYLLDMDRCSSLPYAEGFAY
ETV1, sequence (P50549 whole entry): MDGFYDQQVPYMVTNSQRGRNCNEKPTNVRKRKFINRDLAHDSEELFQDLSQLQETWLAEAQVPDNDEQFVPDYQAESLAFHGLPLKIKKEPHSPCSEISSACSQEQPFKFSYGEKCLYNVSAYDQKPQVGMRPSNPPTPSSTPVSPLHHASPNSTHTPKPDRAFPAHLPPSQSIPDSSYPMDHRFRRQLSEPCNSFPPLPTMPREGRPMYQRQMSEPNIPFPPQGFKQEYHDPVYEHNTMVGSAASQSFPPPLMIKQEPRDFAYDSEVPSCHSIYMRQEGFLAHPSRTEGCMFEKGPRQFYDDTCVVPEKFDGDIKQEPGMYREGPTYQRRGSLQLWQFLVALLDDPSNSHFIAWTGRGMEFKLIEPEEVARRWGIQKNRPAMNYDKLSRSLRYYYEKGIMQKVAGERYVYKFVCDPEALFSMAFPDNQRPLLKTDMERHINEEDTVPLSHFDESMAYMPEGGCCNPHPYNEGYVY
SPIB, sequence (Q01892 whole entry): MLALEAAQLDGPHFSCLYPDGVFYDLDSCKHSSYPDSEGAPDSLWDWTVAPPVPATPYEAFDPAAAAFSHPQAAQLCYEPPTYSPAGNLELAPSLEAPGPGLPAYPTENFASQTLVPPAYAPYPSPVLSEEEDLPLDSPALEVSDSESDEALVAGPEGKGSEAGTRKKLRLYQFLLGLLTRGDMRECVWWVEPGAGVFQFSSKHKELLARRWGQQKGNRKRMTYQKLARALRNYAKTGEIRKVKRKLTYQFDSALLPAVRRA

Consider GTAACC, for which the binding signal was 1.01 fold enrichment (6-mer frequency, TF over GST control) in assay [1]; 1.05 fold enrichment (6-mer frequency, TF over GST control) in assay [2]; 1.11 fold enrichment (6-mer frequency, TF over GST control) in [3]; 1.01 fold enrichment (6-mer frequency, TF over GST control) in assay [4]; 1.1 fold enrichment (6-mer frequency, TF over GST control) in assay [5]; 1.04 fold enrichment (6-mer frequency, TF over GST control) in [6]. The binding signal in assay [7] was 1.05 fold enrichment (6-mer frequency, TF over GST control); in assay [8] it was 1.05 fold enrichment (6-mer frequency, TF over GST control); in assay [9] it was 1.02 fold enrichment (6-mer frequency, TF over GST control); in [10], 1.06 fold enrichment (6-mer frequency, TF over GST control); in [11], 1.09 fold enrichment (6-mer frequency, TF over GST control); in assay [12], 1.11 fold enrichment (6-mer frequency, TF over GST control). Also, the binding signal in assay [13] is 1.1 fold enrichment (6-mer frequency, TF over GST control); in assay [14] it was 1.03 fold enrichment (6-mer frequency, TF over GST control); in assay [15], 1.07 fold enrichment (6-mer frequency, TF over GST control); in [16], 1.13 fold enrichment (6-mer frequency, TF over GST control); in assay [17], 1.07 fold enrichment (6-mer frequency, TF over GST control).
